Test results published in PubChem BioAssay AID2314 (National Center for Advancing Translational Sciences (NCATS), 2010).
Out of some 300,000 compounds screened, about 37,000 (12%) were called active. Rule as the data show it: active = max response mostly above about 13% (no sharp cut-off); inactive = mostly below about 14%. What follows is part of a selection rich in actives, with near analogues and random picks from the rest.

Assay: Cycloheximide Counterscreen for Small Molecule Inhibitors of Shiga Toxin; also: read at 38.3 µM for the half of the compounds with a filed dose; 0% is about no effect
Settings: cell reporter, cycloheximide protein synthesis inhibition counterscreen; hits give high values

Row | SMILES | max response
1 | CCc1c2c(nc3ccc(O)cc13)-c1cc3c(c(=O)n1C2)COC(=O)[C@]3(O)CC | -1.28% (inactive)
2 | C=CCN(N=Nc1cccc([N+](=O)[O-])c1)c1cccc([N+](=O)[O-])c1 | -2.01% (inactive)
3 | CC[n+]1cc(C)ccc1/C=C/c1ccc(N(C)C)cc1 | 12.8% (inactive)
4 | CC1=C/C(=N\OS(=O)(=O)c2ccccc2)C=CC1=O | 35% (active)
5 | Cc1cccc(N2CCN(C(=O)c3cnn4c(C(F)F)cc(-c5ccccc5)nc34)CC2)c1C | -1.97% (inactive)
6 | O=C(CSC(=S)N1CCCCC1)c1c(F)cccc1F | 42.5% (active)
7 | Cc1cccc2c1-c1sc(C(=O)NCCCN3CCc4ccccc4C3)cc1CO2 | 1.19% (inactive)
8 | CCN(CC)CCCNC(=O)COc1ccc2oc3c(c2c1)CCCC3 | -5.99% (inactive)
9 | Cc1ccc(C(=O)N/C(=C/c2ccc(-c3cccc([N+](=O)[O-])c3)o2)C(=O)NCCCN(C)C)cc1 | -1.07% (inactive)
10 | CCOC(=O)Cc1csc(NC(=O)COc2ccc3c(C)cc(=O)oc3c2)n1 | 5.78% (inactive)
11 | O=c1c2ccccc2nnn1CSc1nc2sc3c(c2c(=O)n1CC1CCCO1)CCC3 (stereo unspecified) | -2.17% (inactive)
12 | O=[N+]([O-])c1ccc(O)c(/C=N/Nc2ccccc2[N+](=O)[O-])c1 | 15.6% (active)
13 | COc1ccccc1CNC(=O)C1CCN(C(=O)[C@@H]2Cc3ccccc3CN2)CC1 | 2.06% (inactive)
14 | C/C(CC(=O)NCc1ccc(Cl)cc1)=N\NC(=O)COc1ccc(C)cc1Br | -1.26% (inactive)
15 | COCCCNS(=O)(=O)c1cccc(S(=O)(=O)c2cccc(S(=O)(=O)NCCCOC)c2)c1 | -2.51% (inactive)
16 | COc1ccc(COC(=O)c2ccc(Cl)c(S(=O)(=O)N3CCOCC3)c2)cc1F | 6.51% (inactive)
17 | CC(C)c1ccccc1OCC(O)CN(CC(O)COc1cccc2ccccc12)C(C)C (stereo unspecified) | -5.17% (inactive)
18 | Cc1ccccc1NC(=O)CN1C(=O)N/C(=C\c2cccn2-c2cccc(C(=O)O)c2)C1=O | -9.3% (inactive)
19 | O=C(NCc1cccnc1)c1cccc(-c2cc3ccccc3oc2=O)c1 | 12.9% (inactive)
20 | COc1ccc(-c2cc3ccc(OCc4nn[nH]n4)cc3oc2=O)cc1 | 2.53% (inactive)
21 | Cc1cccc(N2C(=O)C3C(c4ccccc4)OC4(C(=O)c5ccccc5C4=O)C3C2=O)c1 (stereo unspecified) | 7.54% (inactive)
22 | Cc1ccc(-c2ccc(/C=N/NC(=O)CN3CCOCC3)o2)cc1[N+](=O)[O-] | 12.3% (inactive)
23 | O=C(CS(=O)(=O)c1ccccc1)Nc1ccc(S(=O)(=O)Nc2ccccn2)cc1 | -1.21% (inactive)
24 | Cc1nnsc1C(=O)NCc1c(F)cccc1Cl | 8.44% (inactive)
25 | COc1cccc(/C=C/c2ccc3ccccc3n2)c1OC(C)=O | 28.2% (active)
26 | O=C(NC(=S)Nc1ccccc1C(=O)O)c1ccc(-c2ccc(Br)cc2)o1 | 45.5% (active)
